What all share (parameters): scale not given: direction of the effect not stated beside the values
Assay [1] has as its target Protein translocase subunit SecA (Escherichia coli (strain K12)) (UniProt P10408). Description: Assay to Identify E. coli SecA ATPase Inhibitors. The class given is functional. Particulars: 30 µM.
Assay [2] deals with T1, Ubiquitin-activating enzyme e1, putative (Leishmania donovani (strain BPK282A1)) (UniProt E9BSI1).
T1 sequence (whole entry): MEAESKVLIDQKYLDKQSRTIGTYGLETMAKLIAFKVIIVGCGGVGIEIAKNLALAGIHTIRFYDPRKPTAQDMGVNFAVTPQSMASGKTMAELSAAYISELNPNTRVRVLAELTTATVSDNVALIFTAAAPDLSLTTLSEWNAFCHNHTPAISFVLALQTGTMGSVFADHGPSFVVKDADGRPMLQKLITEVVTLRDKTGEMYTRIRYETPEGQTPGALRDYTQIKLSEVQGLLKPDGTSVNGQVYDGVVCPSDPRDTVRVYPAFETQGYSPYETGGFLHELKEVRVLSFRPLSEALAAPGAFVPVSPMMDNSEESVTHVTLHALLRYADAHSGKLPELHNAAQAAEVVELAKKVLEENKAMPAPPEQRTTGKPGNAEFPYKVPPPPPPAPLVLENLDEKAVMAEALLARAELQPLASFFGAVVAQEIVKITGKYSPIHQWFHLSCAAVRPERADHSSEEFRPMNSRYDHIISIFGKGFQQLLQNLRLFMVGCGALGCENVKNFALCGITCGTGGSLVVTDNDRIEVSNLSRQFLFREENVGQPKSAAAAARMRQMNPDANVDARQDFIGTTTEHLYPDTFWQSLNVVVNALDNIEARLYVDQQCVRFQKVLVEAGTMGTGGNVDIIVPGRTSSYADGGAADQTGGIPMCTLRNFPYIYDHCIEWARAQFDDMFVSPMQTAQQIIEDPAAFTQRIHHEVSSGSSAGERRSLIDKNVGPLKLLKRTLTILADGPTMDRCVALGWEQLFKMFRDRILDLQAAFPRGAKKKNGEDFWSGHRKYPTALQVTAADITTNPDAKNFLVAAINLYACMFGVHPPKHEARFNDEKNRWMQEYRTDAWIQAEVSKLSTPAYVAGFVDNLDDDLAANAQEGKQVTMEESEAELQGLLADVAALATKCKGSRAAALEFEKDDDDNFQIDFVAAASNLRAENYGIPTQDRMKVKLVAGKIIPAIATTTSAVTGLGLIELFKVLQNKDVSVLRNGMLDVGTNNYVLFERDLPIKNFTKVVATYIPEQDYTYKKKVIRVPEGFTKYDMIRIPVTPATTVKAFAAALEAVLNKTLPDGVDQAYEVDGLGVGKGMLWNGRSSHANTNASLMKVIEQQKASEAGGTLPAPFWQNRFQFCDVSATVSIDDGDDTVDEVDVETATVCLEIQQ
Put plainly: Leishmania donovani Ubiquitin Activating Enzyme (LdE1). The class given is functional. Particulars: 30 µM.

Assay [3] deals with AMP-activated protein kinase, AMPK (Homo sapiens) (UniProt P54646+O43741+P54619+Q9UGJ0+Q9Y478+Q13131+Q9UGI9). Description: AMP-dependent Kinase enzyme assay. An in vitro enzyme assay that detects ADP turnover that is directly proportional to AMPK activity. This uses naive AMPK that is activated during the assay with MK-8722. To be noted: 30 µM. The class given is functional.

Assay [4] addresses Sialic acid-binding Ig-like lectin 9 (Homo sapiens) (UniProt Q9Y336). Put plainly: Hs-Siglec9 ALPHAscreen SOP 20170721. Particulars: 10 µM.
The subject of the next assay is Trypanosoma cruzi. Description: Trypanosoma cruzi phosphomannomutase and mannose-1-phosphate guanylyltransferase assay. It counts as functional. Particulars: 10 µM.
Assay [5] deals with T2, Arginase-2, mitochondrial (Homo sapiens) (UniProt P78540).
T2 sequence (whole entry): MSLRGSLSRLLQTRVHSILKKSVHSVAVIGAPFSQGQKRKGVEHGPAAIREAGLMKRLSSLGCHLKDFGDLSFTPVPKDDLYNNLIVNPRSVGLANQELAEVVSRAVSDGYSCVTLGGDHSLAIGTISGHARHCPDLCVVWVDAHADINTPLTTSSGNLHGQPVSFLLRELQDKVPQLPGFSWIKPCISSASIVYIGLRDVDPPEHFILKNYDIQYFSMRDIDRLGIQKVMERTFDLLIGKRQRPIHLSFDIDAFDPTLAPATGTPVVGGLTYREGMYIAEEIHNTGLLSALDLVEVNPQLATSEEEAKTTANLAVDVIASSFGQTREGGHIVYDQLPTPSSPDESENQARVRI
Put plainly: in vitro enzyme assay to detect the production of urea directly proportional to the activity of Arginase II. Note: in the data most compounds retested in dose-response had high values. It counts as functional. Particulars: 33.3 µM.

The target in assay [6] is T3, Proteasome subunit beta (Trypanosoma cruzi) (UniProt O96673).
T3 sequence (whole entry): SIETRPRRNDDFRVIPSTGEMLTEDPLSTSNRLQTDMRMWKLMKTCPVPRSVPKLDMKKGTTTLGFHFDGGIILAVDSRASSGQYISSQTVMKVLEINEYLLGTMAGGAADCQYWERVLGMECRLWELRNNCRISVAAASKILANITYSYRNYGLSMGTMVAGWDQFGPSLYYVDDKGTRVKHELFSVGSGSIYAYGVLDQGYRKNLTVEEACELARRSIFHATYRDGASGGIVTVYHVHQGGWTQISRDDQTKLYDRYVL
Description: Trypanosoma cruzi proteasome chymotrypsin-like activity (TcProtChymo) assay. Note: in the data most compounds retested in dose-response had high values. It counts as functional. To be noted: 9.37 µM.

Another assay is filed under the species Homo sapiens. Description: To identify inhibition of the IFN signalling (Jak-Stat) pathway via expression of an eGFP reporter gene under the control of an IFN-stimulated response element (ISRE) containing MxA promoter. The class given is functional. To be noted: 30 µM. For orientation: A reporter such as luciferase makes a cellular process visible.
In assay [7] the target is T4, Tyrosyl-tRNA synthetase, putative (Trypanosoma cruzi (strain CL Brener)) (UniProt Q4DSP6).
T4 sequence (whole entry): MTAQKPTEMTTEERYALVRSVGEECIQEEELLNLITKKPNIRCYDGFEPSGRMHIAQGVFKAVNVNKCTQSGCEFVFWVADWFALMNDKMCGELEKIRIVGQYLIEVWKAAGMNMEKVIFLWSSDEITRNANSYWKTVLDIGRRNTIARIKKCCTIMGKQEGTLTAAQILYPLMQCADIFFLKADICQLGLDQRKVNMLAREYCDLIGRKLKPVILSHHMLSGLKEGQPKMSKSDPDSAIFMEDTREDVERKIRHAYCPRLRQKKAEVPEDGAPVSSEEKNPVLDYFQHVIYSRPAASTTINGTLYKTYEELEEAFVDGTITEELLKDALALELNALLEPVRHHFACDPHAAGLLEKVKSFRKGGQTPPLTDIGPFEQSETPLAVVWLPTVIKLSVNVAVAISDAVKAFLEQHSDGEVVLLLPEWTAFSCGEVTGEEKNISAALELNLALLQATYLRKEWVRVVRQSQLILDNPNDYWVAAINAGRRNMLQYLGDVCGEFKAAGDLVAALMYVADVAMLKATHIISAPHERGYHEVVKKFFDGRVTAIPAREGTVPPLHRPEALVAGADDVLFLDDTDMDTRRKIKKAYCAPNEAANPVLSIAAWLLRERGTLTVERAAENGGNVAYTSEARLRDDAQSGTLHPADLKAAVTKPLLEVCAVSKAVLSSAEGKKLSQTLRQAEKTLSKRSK
Description: Trypanosoma cruzi tyrosyl tRNA synthetase (TcYRS) _High Tyrosine SOP. Note: in the data most compounds retested in dose-response had high values. It counts as functional. To be noted: 30 µM.

Assay [8] concerns the target T4, Tyrosyl-tRNA synthetase, putative (Trypanosoma cruzi (strain CL Brener)). Description: Trypanosoma cruzi tyrosyl tRNA synthetase (TcYRS) SOP. The class given is functional. Particulars: 30 µM.
In assay [9] the target is Chromo domain-containing protein 1 (Saccharomyces cerevisiae (strain ATCC 204508 / S288c) (Baker's yeast)) (UniProt P32657). Description: ScCHD-1 Enzyme Inhibition Assay. Note: in the data most compounds retested in dose-response had high values. Particulars: 30 µM. The class given is functional.

For some of these results: Potency and affinity values are given separately.

Chain of Protein translocase subunit SecA (Escherichia coli (strain K12)) (P10408 whole entry): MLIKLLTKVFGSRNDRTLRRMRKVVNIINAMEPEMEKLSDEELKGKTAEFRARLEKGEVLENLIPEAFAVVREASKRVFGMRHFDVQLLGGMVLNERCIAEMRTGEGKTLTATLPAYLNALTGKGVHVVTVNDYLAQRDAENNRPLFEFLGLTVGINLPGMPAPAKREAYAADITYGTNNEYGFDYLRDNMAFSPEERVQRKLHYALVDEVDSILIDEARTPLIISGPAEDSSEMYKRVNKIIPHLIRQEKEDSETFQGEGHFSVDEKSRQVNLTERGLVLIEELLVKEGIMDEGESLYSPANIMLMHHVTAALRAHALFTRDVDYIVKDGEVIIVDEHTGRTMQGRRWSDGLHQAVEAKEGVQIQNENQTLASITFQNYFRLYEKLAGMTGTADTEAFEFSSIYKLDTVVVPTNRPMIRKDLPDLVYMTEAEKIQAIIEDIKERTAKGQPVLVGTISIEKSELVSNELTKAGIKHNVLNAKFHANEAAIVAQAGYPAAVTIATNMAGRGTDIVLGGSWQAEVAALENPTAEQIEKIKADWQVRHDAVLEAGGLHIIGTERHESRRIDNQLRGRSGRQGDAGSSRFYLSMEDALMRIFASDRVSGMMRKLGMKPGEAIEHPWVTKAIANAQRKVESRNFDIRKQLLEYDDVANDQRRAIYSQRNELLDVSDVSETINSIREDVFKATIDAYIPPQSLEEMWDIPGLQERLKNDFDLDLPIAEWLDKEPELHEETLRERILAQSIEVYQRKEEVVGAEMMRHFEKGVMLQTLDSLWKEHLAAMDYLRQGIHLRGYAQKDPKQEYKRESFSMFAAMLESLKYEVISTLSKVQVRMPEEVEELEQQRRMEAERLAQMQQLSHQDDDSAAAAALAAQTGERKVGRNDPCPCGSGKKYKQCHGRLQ
Chain of Chromo domain-containing protein 1 (Saccharomyces cerevisiae (strain ATCC 204508 / S288c) (Baker's yeast)) (P32657 whole entry, the tested form may be a part): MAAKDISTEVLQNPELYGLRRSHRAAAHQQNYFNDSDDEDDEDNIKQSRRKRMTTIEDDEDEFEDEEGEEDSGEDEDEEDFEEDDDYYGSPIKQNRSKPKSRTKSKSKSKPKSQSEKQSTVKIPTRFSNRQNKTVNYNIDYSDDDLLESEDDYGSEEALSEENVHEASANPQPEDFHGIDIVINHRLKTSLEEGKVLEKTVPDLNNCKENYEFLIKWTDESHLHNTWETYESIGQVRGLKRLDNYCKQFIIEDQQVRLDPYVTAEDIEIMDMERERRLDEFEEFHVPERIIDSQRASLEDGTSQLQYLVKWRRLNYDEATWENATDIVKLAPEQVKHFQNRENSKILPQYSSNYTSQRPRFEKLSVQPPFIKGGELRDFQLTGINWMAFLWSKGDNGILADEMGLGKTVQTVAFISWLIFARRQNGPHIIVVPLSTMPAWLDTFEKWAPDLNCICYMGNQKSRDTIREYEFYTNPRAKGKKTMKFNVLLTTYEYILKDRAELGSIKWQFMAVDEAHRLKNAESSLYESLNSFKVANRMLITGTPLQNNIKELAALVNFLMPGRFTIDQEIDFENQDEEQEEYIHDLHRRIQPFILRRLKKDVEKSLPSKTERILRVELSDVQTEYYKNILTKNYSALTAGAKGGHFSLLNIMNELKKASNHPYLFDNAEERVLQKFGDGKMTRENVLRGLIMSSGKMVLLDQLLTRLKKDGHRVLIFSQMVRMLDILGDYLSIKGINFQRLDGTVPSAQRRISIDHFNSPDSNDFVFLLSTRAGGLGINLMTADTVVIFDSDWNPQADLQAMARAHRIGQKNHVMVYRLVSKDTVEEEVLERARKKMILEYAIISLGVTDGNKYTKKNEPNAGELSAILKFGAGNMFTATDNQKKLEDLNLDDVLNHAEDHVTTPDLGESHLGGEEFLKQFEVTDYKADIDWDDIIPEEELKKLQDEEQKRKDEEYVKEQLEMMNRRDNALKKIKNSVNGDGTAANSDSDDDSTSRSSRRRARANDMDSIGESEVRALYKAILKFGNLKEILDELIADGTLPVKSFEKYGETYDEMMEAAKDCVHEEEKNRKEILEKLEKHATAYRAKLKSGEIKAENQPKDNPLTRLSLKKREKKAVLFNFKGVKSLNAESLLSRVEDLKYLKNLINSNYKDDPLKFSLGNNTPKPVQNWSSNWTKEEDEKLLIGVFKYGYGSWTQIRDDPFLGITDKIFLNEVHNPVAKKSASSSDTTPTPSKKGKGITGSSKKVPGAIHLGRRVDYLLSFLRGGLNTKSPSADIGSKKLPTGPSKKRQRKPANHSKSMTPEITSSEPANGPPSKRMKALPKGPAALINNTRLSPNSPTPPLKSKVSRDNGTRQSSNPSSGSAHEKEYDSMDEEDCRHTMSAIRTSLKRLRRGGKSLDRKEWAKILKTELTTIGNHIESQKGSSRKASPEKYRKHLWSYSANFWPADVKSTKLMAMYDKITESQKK
Chain of Sialic acid-binding Ig-like lectin 9 (Homo sapiens) (Q9Y336 whole entry): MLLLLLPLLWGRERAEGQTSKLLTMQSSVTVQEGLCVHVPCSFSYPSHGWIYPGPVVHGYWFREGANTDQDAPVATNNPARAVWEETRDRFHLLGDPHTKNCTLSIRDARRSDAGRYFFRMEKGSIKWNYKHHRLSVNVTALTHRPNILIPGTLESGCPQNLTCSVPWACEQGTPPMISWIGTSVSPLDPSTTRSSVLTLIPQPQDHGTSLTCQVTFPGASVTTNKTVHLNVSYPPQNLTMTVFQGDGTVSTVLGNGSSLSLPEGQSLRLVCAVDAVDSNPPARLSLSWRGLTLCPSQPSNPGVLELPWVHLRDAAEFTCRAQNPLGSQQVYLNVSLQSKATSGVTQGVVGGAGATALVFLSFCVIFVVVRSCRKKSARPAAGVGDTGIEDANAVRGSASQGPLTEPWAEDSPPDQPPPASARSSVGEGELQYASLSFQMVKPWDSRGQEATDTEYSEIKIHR

Consider `CCn1ccnc1CN1CCN(Cc2ccc(C#N)cc2)CC1`, for which the Percent Effect was -5.95% in assay [1]; 21.1% in assay [2]; -10.9% in assay [3]; -5.15% in assay [4]; 9.96% in the assay with Trypanosoma cruzi; -4.6% in [5]. The Percent Effect in assay [6] was 15.9%; in the assay filed under Homo sapiens it was 19.8%; in assay [7], 3.43%; in [8] it was 19.5%; in [9] it was -11.6%.
`O=C(NCCc1ccccn1)C1=NN(c2ccccc2)C(=O)CN1`: the Percent Effect is 0.741% in assay [1]; 15.2% in assay [2]; 0.826% in assay [3]; -11.6% in assay [4]; -9.16% in the assay with Trypanosoma cruzi; 6.08% in assay [5]. Moreover, the Percent Effect in [6] was 4.83%; in the assay filed under Homo sapiens it was 11.7%; in assay [7], 2.46%; in assay [8], 13.9%; in assay [9], -1.69%.
With `CS(=O)(=O)NCC1CCCN(Cc2ccc(F)c3cccnc23)C1` (stereo unspecified), the Percent Effect is -1.47% in assay [1]; 2.6% in assay [2]; -1.1% in assay [3]; 10.8% in [4]; -2.06% with Trypanosoma cruzi; -4.14% in [5]. In addition, the Percent Effect in [6] came to 18.5%; in the assay listed under Homo sapiens, 16.9%; in assay [7], 5.38%; in [8] it was 13.6%; in assay [9], 3.65%.
In the case of `COc1ccccc1C(=O)NC(C)CC(=O)O` (stereo unspecified), the Percent Effect in [1] was -6.61%; in [2] it was 11.4%; in assay [3] it was 1.36%; in assay [4], -1.14%; in the assay with Trypanosoma cruzi it was 1.74%; in [5], 1.07%. Also, the Percent Effect in assay [6] was 2.92%; in the assay listed under Homo sapiens it was 12.6%; in assay [7] it was 5.21%; in assay [8], 15.2%; in assay [9], -12.9%.
In the case of `COc1ncccc1C(=O)NCC1Cc2ccccc2O1` (stereo unspecified), the Percent Effect in assay [1] is -0.887%; in [2] it was 5.48%; in assay [3], 2.87%; in [4] it was 0.0975%; in the assay with Trypanosoma cruzi, -1.76%; in [5], 1.36%. The Percent Effect in assay [6] is 21.3%; in the assay listed under Homo sapiens it was -1.66%; in assay [7] it was 4.3%; in [8], 12.5%; in assay [9], -7.46%.
On to `Cc1cccc(CN2CCc3ncnc(C)c3CC2)n1`, for which the Percent Effect is 1.12% in [1]; 8.22% in [2]; 5.73% in [3]; 7.82% in assay [4]; -5.75% in the assay with Trypanosoma cruzi; -0.798% in [5]. Also, the Percent Effect was 13.4% in [6]; 4.7% in the assay filed under Homo sapiens; -1.04% in assay [7]; 8.64% in assay [8]; -4.79% in [9].
`Cc1cnn(CC2CN(CCN3CCCC3=O)CCO2)c1` (stereo unspecified): the Percent Effect is -6.18% in assay [1]; 5.41% in assay [2]; -4.61% in [3]; 8.1% in assay [4]; 8.7% in the assay with Trypanosoma cruzi; 0.744% in [5]. Also, the Percent Effect is 7.3% in assay [6]; -3.36% in the assay filed under Homo sapiens; -3.23% in assay [7]; 11.1% in [8]; -4.96% in assay [9].
For `Cc1ncccc1Oc1nccnc1C1CCN(C(C)C)CC1`, the Percent Effect in assay [1] was -6.52%; in assay [2], 6.76%; in [3], 1.33%; in assay [4], 5.77%; in the assay with Trypanosoma cruzi, 0.593%; in [5] it was -2.09%. Further, the Percent Effect in assay [6] was 2.65%; in the assay filed under Homo sapiens, -0.668%; in assay [7], -31.2%; in assay [8] it was 9.09%; in [9] it was -19.2%.
In the case of `COc1ccc(CCC(=O)NC2CCC(O)CC2)cc1OC` (stereo unspecified), the Percent Effect in [1] is -5.53%; in [2], 13.2%; in assay [3] it was -3.83%; in assay [4] it was 13%; in the assay on Trypanosoma cruzi, -0.654%; in [5], -3.24%. The Percent Effect in [6] was 2.12%; in the assay listed under Homo sapiens, 7.63%; in assay [7], 2.46%; in [8] it was 6.17%; in assay [9], -1.04%.
With `CNC(=O)CS(=O)(=O)Cc1cc(Cl)c2c(c1)OCCCO2`, the Percent Effect was -1.64% in assay [1]; 12.7% in [2]; -5.11% in assay [3]; -6.27% in [4]; 3.87% in the assay with Trypanosoma cruzi; -2.66% in assay [5]. The Percent Effect in assay [6] was 7.62%; in the assay listed under Homo sapiens it was -4.79%; in assay [7], 10.3%; in [8], 24.1%; in [9], -6.28%.
Turning to `COc1ccc(CN2CCC(O)CC2)c(OC)c1`, the Percent Effect was -2.06% in assay [1]; 0% in assay [2]; -1.5% in assay [3]; 2.82% in assay [4]; 1.93% in the assay with Trypanosoma cruzi; -1.91% in assay [5]. The Percent Effect in assay [6] was 4.83%; in the assay listed under Homo sapiens, 13.4%; in assay [7] it was 2.65%; in assay [8], 9.76%; in assay [9], -0.716%.

For the origin of these results see ChEMBL document CHEMBL3988442, “University of Dundee, Small-Polar-MMV Screening Library” (2021).
